# FEN1 inhibitor – human FEN1 inhibition | P39748 | Recombinant FEN1 flap cleavage, fluorescence, 15 min | Potency, µM (doses to about 114 µM), inactives show at the highest dose activity change, negative = inhibition, hits mostly inhibitors | 390,000 compounds, 0.35% hits; also: % is scaled to controls: 0 for no effect and ±100 for the full control effect; nearly all actives have a fitted effect of over 65% in size
#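 Nuclease activity of 10 nM FEN1 was measured after 15 min of room-temperature exposure to titrated compounds, by adding 50 nM flap substrate and reading plates at 0 and 15 min.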
# Pol eta inh-1 – inhibitors of human DNA polymerase eta | recombinant Pol eta, fluorescent DNA replication assay | Potency, µM (titrated, usually from 114 µM), inactives show top-dose activity change, negative = inhibition, usual class: inhibitors | 390,000 compounds, 1.2% hits | AID 588591; also: % is scaled to controls: 0 for no effect and ±100 for the full control effect
#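 Pol eta at 10 nM preincubated with compounds 15 min at room temperature; reaction started with fluorescent substrate (50 nM final) and read kinetically at 0 and 10 min.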
# WRN helicase inh – blocks human WRN helicase. Q14191. WRN helicase unwinding, fluorescent forked duplex, kinetic. Potency, µM (doses to about 114 µM), inactives show top-dose activity change, negative = inhibition, usual class: inhibitors. 360,000 compounds, 0.46% hits; also: % is scaled to controls: 0 for no effect and ±100 for the full control effect; nearly all actives have a fitted effect of over 55% in size
#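 Kinetic red-fluorescence monitoring (525/598 nm) tracks WRN helicase activity after 100 nM fluorophore-quencher forked duplex and 2 mM ATP are added to 20 nM enzyme pretreated 15 min at room temperature with compound.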
# POLI inh – inhibitors of human DNA polymerase iota. Q9UNA4. Pol iota fluorescent replication assay, 10 min. Potency, µM (highest dose often 115 µM), for the others: at the highest dose activity, negative = inhibition, actives largely listed as inhibitors. 390,000 compounds, 1% hits
#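 Pol iota at 10 nM preincubated 15 min with compounds at room temperature; reaction started with fluorescent substrate, 50 nM final. Fluorescence read kinetically at 0 and 10 min; buffer-only wells as negative control.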
# POLB inh – blocks human DNA polymerase beta activity; Pol beta primer extension/strand displacement, fluorescence kinetic; 340,000 compounds, 1.3% hits; Potency, µM (highest dose often 114 µM), for the others: top-dose activity change, negative = inhibition, actives largely listed as inhibitors; also: % is scaled to controls: 0 for no effect and ±100 for the full control effect
#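 Values derive from four-parameter Hill fits of normalized kinetic data: reads at 0 and 10 min following addition of 50 nM substrate to 10 nM Pol beta preincubated 15 min with compound.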
# Pol kappa inh-1 – inhibitors of human DNA polymerase kappa | Q9UBT6 | Potency, µM (series often up to 107 µM), for the others: at the top dose activity, negative = inhibition, usual class: inhibitors | purified Pol kappa, fluorescent DNA synthesis assay, 10 min | 400,000 compounds, 0.53% hits | AID 588579; also: % is scaled to controls: 0 for no effect and ±100 for the full control effect
#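 Fluorescent qHTS in 1536-well format: enzyme (10 nM) and compound sat 15 min at room temperature before 50 nM substrate (final) was added. Signal taken at 0 and 10 min; no-enzyme buffer wells were negative controls.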
# PGK validate – blocks T. brucei phosphoglycerate kinase; TbPGK coupled GAPDH assay, Kinase-Glo luminescence; AID 686980; Potency, µM (doses to about 57.5 µM), without a hit: at the highest dose activity change, negative = inhibition, usual class: inhibitors; 500 compounds, 79% hits; shares compounds with Pol kappa inh-1; also: % is scaled to controls: 0 for no effect and ±100 for the full control effect; nearly all actives have a fitted effect of over 65% in size
# POLI cherry-pick – Confirm cherry-picked inhibitors of human polymerase iota; shares compounds with Pol kappa inh-1; Pol iota primer extension, TAMRA/BHQ fluorescence; Potency, µM, usual class: inhibitors; 1,500 compounds, 77% hits; AID 720496
# Pol kappa inh-2 – Pol kappa (human) inhibition, cherry-pick confirmation | shares compounds with Pol eta inh-1 | purified Pol-kappa, fluorescent strand-displacement substrate | Potency, µM, hits mostly inhibitors | 920 compounds, 76% hits
# Pol eta inh-2 – Pol eta (human) inhibition, cherry-pick confirmation | shares compounds with Pol eta inh-1 | Pol eta primer extension, TAMRA/BHQ fluorescence, 10 min | Potency, µM, actives largely listed as inhibitors | 2,600 compounds, 64% hits
# * = called active by the depositor; ? = inconclusive; / = not tested or not shown; [ ] = another dose, or the depositor's remark. Sampled rows, rich in hits. Any-hit rate of the full collection: about 2.4%. Calls follow the shape of the dose curve; as a rule, active = well fitted curve in the direction sought with a large enough effect; inconclusive = small, poorly fitted or top-dose-only effect, or another doubt; inactive = no such curve, though single readings can be large; an effect the other way counts as inactive or inconclusive. Potency is read from the fitted curve at half-maximal effect.
SMILES,FEN1 inhibitor,Pol eta inh-1,WRN helicase inh,POLI inh,POLB inh,Pol kappa inh-1,POLI cherry-pick,Pol eta inh-2,others
CCOc1ccc(NC(=O)CSc2nc(C3CC3)nc3ccccc23)cc1,-5%,1%,3%,33%,1%,-4%,/,/,
Cc1ccc(S(=O)(=O)OCC(=O)Nc2ccc(C(=O)O)c(O)c2)cc1,28µM*,3.2µM*,?,20µM*,/,25µM*,19*,19*,Pol kappa inh-2=3.4*
Cc1ccc(S(=O)(=O)N(CC(=O)O)Cc2ccco2)cc1,-16%,18µM*,-32%,28µM*,?,?,67*,19*,
CCOC(=O)c1c(S(=O)(=O)N2CCC(C(=O)N3CCN(c4cc(C)ccc4C)CC3)CC2)c(C)n(C)c1C,-16%,-20%,/,21%,3%,-9%[60.1 µM],/,/,
Cc1cc(C)n(-c2nc3ccccc3s2)n1,7%,-4%,-2%,1%,-1%,-5%[60.1 µM],/,/,
CCOc1ccc(-c2cc(-c3nc(-c4cc(OC)c(OC)c(OC)c4)no3)[nH]n2)cc1Cl,1%,3%,/,2%,-2%,4%,/,/,
CC1C(=O)N(S(=O)(=O)c2ccc([N+](=O)[O-])cc2)[C@H]1c1ccc2ccccc2c1 (stereo partly drawn),-13%,/,/,?,/,0%,/,/,
CC(=O)c1cccc(NC(=O)CSc2ccc(-c3ccco3)nn2)c1,-6%,?,?,22µM*,50µM*,?,?,?,
O=S(=O)(c1cc(O)ccc1O)c1cccc2c(S(=O)(=O)c3cc(O)ccc3O)cccc12,35µM*,4.5µM*,32µM*,7.9µM*,/,18µM*,8.4*,15*,PGK validate=3.7µM*;Pol kappa inh-2=9.5*
C/C(=C\C=C(C#N)C#N)c1cc(C#N)c(N)o1,56µM*,?,89µM*,?,8.9µM*,?,?,43*,
Cn1nc(-c2ccc(C(=O)Nc3ccc(F)cc3)cc2)c2ccccc2c1=O,?,?,?,?,16µM*,-12%,42*,?,Pol kappa inh-2=24*
Cc1ccc2nc(/C(C#N)=C\c3ccc(N4CCCCC4)c([N+](=O)[O-])c3)[nH]c2c1,3%,-14%,-13%,?,25µM*,-11%,38*,60*,Pol kappa inh-2=47*
CCOC(=O)c1ccc(NC(=O)c2cccc3c(=O)c4c([nH]c23)CCCC4)cc1,-3%,1%,/,-8%,12%,2%,/,/,
CCOc1ccc(C(Nc2cccnc2)c2cc(Cl)c3cccnc3c2O)cc1 (stereo not drawn),?,?,-5%,48%,6%,-9%,/,/,
CCc1ccc(CNc2ncc(-c3cccc(OC)c3)n2C)cc1,?,/,/,18%,22%,-9%,/,/,
CCc1ccc2oc(C(=O)N(Cc3ccc(N(C)C)cc3)Cc3ccco3)c(C)c2c1,-13%,/,/,-9%,-13%,-5%,/,/,
C=C(C)C(=O)N1CC2(CC(c3cccc(NC(=O)/C=C\C=C/C)c3)=NO2)C[C@H]1C(N)=O (stereo partly drawn),-15%,13µM*,?,11µM*,?,40µM*,13*,19*,
CC(C)(O)c1ccccc1CC[C@@H](SCC1(CC(=O)O)CC1)c1cccc(/C=C/c2ccc3ccc(Cl)cc3n2)c1,-17%,?,-7%[11.6 µM],45µM*,/,-35%,?,/,Pol kappa inh-2=84*
CC(CS(=O)(=O)c1ccc2c(c1)NC(=O)CS2)C(=O)NCc1ccccc1Cl (stereo not drawn),-21%,18µM*,40µM*,45µM*,100µM*,?,?,34*,PGK validate=1.8µM*

# Compound activity deposited in PubChem by National Center for Advancing Translational Sciences (NCATS).
